These results are taken from PubChem BioAssay (NCI).

Structures are written as SMILES. About 79,000 compounds went through this panel and 15% of them were active in at least one assay; those are over-represented in the sample as a whole. Values without a mark were called inactive. Rule as the data show it: active = growth inhibition above about 70%; inactive = the rest.

The first assay is described as follows: NCI Yeast Anticancer Drug Screen. Data for the rad50 strain (AID 155).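 Also: 0% = growth of vehicle-only cultures of the same strain.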 The note with it: S. cerevisiae rad50 strain growth inhibition; at 50.0 µM; active compounds read high. The method in brief:
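A DNA repair-deficient yeast mutant serves as the test organism; compound-induced growth inhibition is calculated against vehicle-treated cells.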
Regarding `C=C(C)CC1CN2CCc3cc(OC)c(OC)cc3C2CC1=O` (stereo not given), the growth inhibition is 25.3%.
For the molecule `Clc1ccc2oc(N3CCOCC3)nc2c1`, the growth inhibition was 20.6%.
Still for that read-out and setting: the figure for `O=c1nc(N2CCCCCCC2)ccn1C1OC(CO)C(O)C1O` (stereo not given) is 4.85%.
Still for that read-out and setting: the figure for `Cn1c(=O)c2[nH]c(CC3=CCCCC3)nc2n(C)c1=O` is -13.6%; for `CC[N+](C)(CC)CCOc1nc2c(c(=O)n(C)c(=O)n2C)n1C` it is -9.5%; for `CC(=O)CCC(=O)OCc1ccccc1` it is 35.1%.
For the molecule `O=C(NCCO)Nc1ccc2c(c1)OCCOCCOCCOCCO2`, the growth inhibition was -0.95%.
For `S=C(N1CCN(c2ccc(Cl)c(Cl)c2)CC1)N1CCN(c2ccc(Cl)c(Cl)c2)CC1`, the growth inhibition was 7.8%.
Still for that read-out and setting: the figure for `NCCSC(O)(C(F)(F)F)C(F)(F)F` is 19.6%; for `CC(C)=Cc1cc(C(=O)Nc2ccc(Cl)c(Cl)c2)nc(N)n1` it is -25.2%; for `OC1c2ccccc2OC2(N3CCCC3)CCCCC12` (stereo not given) it is -5.6%.
Take `Cc1nc2c(-c3ccccc3)[nH]c(C)c2c(=O)o1`: the growth inhibition was -17.2%.
With `COC1OC(C(COC(=O)c2ccccc2)OC(=O)c2ccccc2)C(OC(=O)c2ccccc2)C1OS(C)(=O)=O` (stereo not given), the growth inhibition is 5.35%.
Take `COCc1ccc(C(=O)Nc2c(N)ncnc2N)cc1`: the growth inhibition was 5.4%.
As for `CC(C)(C)C(=O)CC(=O)C(C)(C)C.CC(C)(C)C(=O)CC(=O)C(C)(C)C.CC(C)(C)C(=O)CC(=O)C(C)(C)C.[Co]`, the growth inhibition is -10.1%.
Same read-out and setting: the figure for `CNC(=O)Sc1ccc([N+](C)(C)C)cc1` is 9.8%.
For `CCCN1C(=O)c2cc(=O)n(Cc3ccccc3)c(O)c2C1C` (stereo not given), the growth inhibition is 6.95%.
Take `CC(=O)/C=C(O)/C=C/c1ccccc1`: the growth inhibition was -0.9%.
Consider `C1CCCNCCNCCNCC1`, for which the growth inhibition was -4.4%.
Same read-out and setting: the figure for `O=NNc1ccnc(-c2cc(NN=O)ccn2)c1` is 22.2%; for `CCC1(C(Cl)(Cl)Cl)C=CC(=O)C=C1` it is 13%; for `CCCCCCc1cc(C(=O)N/N=C/c2ccccc2O)c2ccccc2n1` it is -35.2%.
As to `Cc1ccc(CNC(=O)Nc2cccc(Cl)c2)cc1C`, the growth inhibition is 6.05%.
Turning to `O=C(O)CCC(=O)c1ccc2c3c1CCCC3CC2` (stereo not given), the growth inhibition was 52.8%.
Regarding `CCOC(=O)C1=CC(C)(C(=O)OCC)Nc2c(nc(SC)n(C)c2=O)N1` (stereo not given), the growth inhibition was -19.4%.
On the same count and under the same terms, the figure for `COc1ccc(C(C)c2cc3c(cc2OC)OCO3)cc1` (stereo not given) is 9.25%.
Same read-out and setting: the figure for `COc1ccccc1/C=C1/Sc2scc(CC(=O)Nc3ccccc3)[n+]2C1=O` is 8.9%; for `NC(=O)C(=O)NNC(=O)Nc1ccc(Cl)cc1` it is 16.8%; for `COc1ccc(N2C(=O)C3CC(c4ccc(Br)cc4)c4c([nH]c5ccccc45)C3C2=O)cc1` (stereo not given) it is 1.7%.
Same read-out and setting: the figure for `O=N[O-].O=N[O-].[Co].[NH-]CC[N-]CC[N-]CC[NH-]` is 10.4%; for `COc1cccc2c1oc(=O)c1ccccc12` it is 9.55%; for `O=C1[C@H]2ON(c3ccccc3)C(c3ccc(Cl)cc3)[C@H]2C(=O)N1c1ccc(Cc2ccc(N3C(=O)[C@@H]4ON(c5ccccc5)C(c5ccc(Cl)cc5)[C@@H]4C3=O)cc2)cc1` (stereo not given in full) it is 1.75%.
On to `Cc1ccc(C(=O)C2CC2c2ccccc2)cc1` (stereo not given), for which the growth inhibition was 6.05%.
As to `Cc1cc(Cl)c(C)c(C)c1O`, the growth inhibition is 22.6%.
For `COC(=O)/C(=N\NC(N)=O)C(C#N)c1ccccc1` (stereo not given), the growth inhibition is -12.5%.
The same measure, in the same setting: the figure for `CC(=O)NC1C(=O)N(c2ccccc2)N=C1C` (stereo not given) is 15.6%; for `C/C(=N\NC(N)=S)c1ccc(/C(C)=N/NC(N)=S)cc1` it is -44.6%.
In the case of `Nc1c(-c2nc3ccccc3[nH]2)sc(=S)n1-c1ccc(Cl)cc1`, the growth inhibition was -11.6%.
`COc1cccc(/C(C=O)=C(\Cl)c2ccc(OC)c(OC)c2)c1`: the growth inhibition was 10.1%.
With `CCCCC1(CCO)C(=O)N=C(N)NC1=O` (stereo not given), the growth inhibition was -15%.

A further assay is described as follows: NCI Yeast Anticancer Drug Screen. Data for the mec2-1 strain (AID 157). The conditions noted are these: S. cerevisiae mec2-1 strain, at 50.0 µM, active compounds read high. A digest of the protocol:
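Test agents were screened against the mec2-1 yeast strain, with defined DNA repair or cell cycle alteration. Growth was scored as inhibition against vehicle-only controls.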
Turning to `C=C(C)CC1CN2CCc3cc(OC)c(OC)cc3C2CC1=O` (stereo not given), the growth inhibition was 6.85%.
As for `Clc1ccc2oc(N3CCOCC3)nc2c1`, the growth inhibition is 23.6%.
Still for that read-out and setting: the figure for `O=c1nc(N2CCCCCCC2)ccn1C1OC(CO)C(O)C1O` (stereo not given) is 14.6%.
With `Cn1c(=O)c2[nH]c(CC3=CCCCC3)nc2n(C)c1=O`, the growth inhibition was 13.1%.
Same read-out and setting: the figure for `CC[N+](C)(CC)CCOc1nc2c(c(=O)n(C)c(=O)n2C)n1C` is -6.85%; for `CC(=O)CCC(=O)OCc1ccccc1` it is 7.75%; for `O=C(NCCO)Nc1ccc2c(c1)OCCOCCOCCOCCO2` it is 4.8%.
With `S=C(N1CCN(c2ccc(Cl)c(Cl)c2)CC1)N1CCN(c2ccc(Cl)c(Cl)c2)CC1`, the growth inhibition was 22.2%.
Still for that read-out and setting: the figure for `NCCSC(O)(C(F)(F)F)C(F)(F)F` is 8.85%.
The same measure, in the same setting: the figure for `CC(C)=Cc1cc(C(=O)Nc2ccc(Cl)c(Cl)c2)nc(N)n1` is -45.4%; for `OC1c2ccccc2OC2(N3CCCC3)CCCCC12` (stereo not given) it is -29.9%.
With `Cc1nc2c(-c3ccccc3)[nH]c(C)c2c(=O)o1`, the growth inhibition was -40.1%.
The same measure, in the same setting: the figure for `COC1OC(C(COC(=O)c2ccccc2)OC(=O)c2ccccc2)C(OC(=O)c2ccccc2)C1OS(C)(=O)=O` (stereo not given) is -2.55%.
With `COCc1ccc(C(=O)Nc2c(N)ncnc2N)cc1`, the growth inhibition was 13.7%.
Still for that read-out and setting: the figure for `CC(C)(C)C(=O)CC(=O)C(C)(C)C.CC(C)(C)C(=O)CC(=O)C(C)(C)C.CC(C)(C)C(=O)CC(=O)C(C)(C)C.[Co]` is -8.95%; for `CNC(=O)Sc1ccc([N+](C)(C)C)cc1` it is 0.1%; for `CCCN1C(=O)c2cc(=O)n(Cc3ccccc3)c(O)c2C1C` (stereo not given) it is 33%.
For `CC(=O)/C=C(O)/C=C/c1ccccc1`, the growth inhibition is 5.45%.
Turning to `C1CCCNCCNCCNCC1`, the growth inhibition was -17.1%.
On the same count and under the same terms, the figure for `O=NNc1ccnc(-c2cc(NN=O)ccn2)c1` is 16.4%; for `CCC1(C(Cl)(Cl)Cl)C=CC(=O)C=C1` it is 13.3%.
The same measure, in the same setting: the figure for `CCCCCCc1cc(C(=O)N/N=C/c2ccccc2O)c2ccccc2n1` is -8.1%.
On the same count and under the same terms, the figure for `Cc1ccc(CNC(=O)Nc2cccc(Cl)c2)cc1C` is 15.5%.
In the case of `O=C(O)CCC(=O)c1ccc2c3c1CCCC3CC2` (stereo not given), the growth inhibition was 51.5%.
With `CCOC(=O)C1=CC(C)(C(=O)OCC)Nc2c(nc(SC)n(C)c2=O)N1` (stereo not given), the growth inhibition was -21.2%.
With `COc1ccc(C(C)c2cc3c(cc2OC)OCO3)cc1` (stereo not given), the growth inhibition is -32.6%.
Turning to `COc1ccccc1/C=C1/Sc2scc(CC(=O)Nc3ccccc3)[n+]2C1=O`, the growth inhibition is 4%.
The same measure, in the same setting: the figure for `NC(=O)C(=O)NNC(=O)Nc1ccc(Cl)cc1` is 12.3%.
In the case of `COc1ccc(N2C(=O)C3CC(c4ccc(Br)cc4)c4c([nH]c5ccccc45)C3C2=O)cc1` (stereo not given), the growth inhibition is -14.4%.
On the same count and under the same terms, the figure for `O=N[O-].O=N[O-].[Co].[NH-]CC[N-]CC[N-]CC[NH-]` is 7.2%; for `COc1cccc2c1oc(=O)c1ccccc12` it is -6.75%.
Regarding `O=C1[C@H]2ON(c3ccccc3)C(c3ccc(Cl)cc3)[C@H]2C(=O)N1c1ccc(Cc2ccc(N3C(=O)[C@@H]4ON(c5ccccc5)C(c5ccc(Cl)cc5)[C@@H]4C3=O)cc2)cc1` (stereo not given in full), the growth inhibition is 8.6%.
Consider `Cc1ccc(C(=O)C2CC2c2ccccc2)cc1` (stereo not given), for which the growth inhibition is -1.9%.
Same read-out and setting: the figure for `Cc1cc(Cl)c(C)c(C)c1O` is 5.45%.
As to `COC(=O)/C(=N\NC(N)=O)C(C#N)c1ccccc1` (stereo not given), the growth inhibition was -1.85%.
The same measure, in the same setting: the figure for `CC(=O)NC1C(=O)N(c2ccccc2)N=C1C` (stereo not given) is -6.05%; for `C/C(=N\NC(N)=S)c1ccc(/C(C)=N/NC(N)=S)cc1` it is -0.25%.
On the same count and under the same terms, the figure for `Nc1c(-c2nc3ccccc3[nH]2)sc(=S)n1-c1ccc(Cl)cc1` is -30.7%; for `COc1cccc(/C(C=O)=C(\Cl)c2ccc(OC)c(OC)c2)c1` it is 9.55%; for `CCCCC1(CCO)C(=O)N=C(N)NC1=O` (stereo not given) it is -3.85%.
